# Source: the supplement of paper PMC8728848
# This is one part of a sample in which the strongest signals are shown more often than they occur.
# Columns and labels:
# Experiment in all cases: glycan array binding signal (z-score within array); higher = stronger binding
# Conditions in all cases: glycan notation: IUPAC condensed, linker removed
# [1] = target: GalNAc(b1-4)GlcNAc(b1-2)Man(a1-3)[GalNAc(b1-4)GlcNAc(b1-2)Man(a1-6)]Man(b1-4)GlcNAc(b1-4)GlcNAc
# Method in brief: (§1)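 Columns mapping to the same glycan were averaged after glycan names were converted to IUPAC-condensed notation. The data come from 3228 arrays in the Consortium for Functional Glycomics database, limited to those with an available protein sequence. Binding is reported as a within-array Z-score averaged across arrays of one protein sequence and across linkers.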
# [2] = target: GlcNAc(b1-2)Man(a1-3)[GlcNAc(b1-4)][GlcNAc(b1-2)Man(a1-6)]Man(b1-4)GlcNAc(b1-4)GlcNAc
# Method in brief: as §1
# [3] = target: GlcNAc(b1-3)Gal(b1-4)Glc
# Method in brief: as §1
# [4] = target: GlcNAc(b1-3)Gal(b1-4)GlcNAc
# Method in brief: as §1
# [5] = target: GlcNAc(b1-3)Gal(b1-4)GlcNAc(b1-2)Man(a1-3)[GlcNAc(b1-3)Gal(b1-4)GlcNAc(b1-2)Man(a1-6)]Man(b1-4)GlcNAc(b1-4)GlcNAc
# Method in brief: as §1
# [6] = target: GlcNAc(b1-3)Gal(b1-4)GlcNAc(b1-3)Gal(b1-4)GlcNAc(b1-2)Man(a1-3)[GlcNAc(b1-3)Gal(b1-4)GlcNAc(b1-3)Gal(b1-4)GlcNAc(b1-2)Man(a1-6)]Man(b1-4)GlcNAc(b1-4)GlcNAc
# Method in brief: as §1
# [7] = target: GlcNAc(b1-3)Gal(b1-4)GlcNAc(b1-6)[GlcNAc(b1-3)Gal(b1-3)]GalNAc
# Method in brief: as §1
# [8] = target: Man(a1-2)Man(a1-3)[Man(a1-2)Man(a1-6)]Man(a1-6)[Man(a1-2)Man(a1-2)Man(a1-3)]Man
# Method in brief: as §1
# [9] = target: Man(a1-3)[Man(a1-6)]Man(b1-4)GlcNAc(b1-4)[Fuc(a1-6)]GlcNAc
# Method in brief: as §1
# [10] = target: Neu5Ac(a2-3)Gal(b1-3)GlcNAc(b1-2)[Neu5Ac(a2-3)Gal(b1-3)GlcNAc(b1-4)]Man(a1-6)[Neu5Ac(a2-3)Gal(b1-3)GlcNAc(b1-2)Man(a1-3)]Man(b1-4)GlcNAc(b1-4)GlcNAc
# Method in brief: as §1
# [11] = target: Neu5Ac(a2-3)Gal(b1-4)GlcNAc(b1-2)Man
# Method in brief: as §1
# [12] = target: Neu5Ac(a2-3)Gal(b1-4)GlcNAc(b1-3)Gal(b1-4)GlcNAc(b1-2)Man(a1-3)[Neu5Ac(a2-3)Gal(b1-4)GlcNAc(b1-3)Gal(b1-4)GlcNAc(b1-2)Man(a1-6)]Man(b1-4)GlcNAc(b1-4)GlcNAc
# Method in brief: as §1
# [13] = target: Neu5Ac(a2-3)Gal(b1-4)GlcNAc(b1-3)Gal(b1-4)GlcNAc(b1-3)[Neu5Ac(a2-3)Gal(b1-4)GlcNAc(b1-3)Gal(b1-4)GlcNAc(b1-6)]GalNAc
# Method in brief: as §1
# [14] = target: Neu5Ac(a2-3)Gal(b1-4)[Fuc(a1-3)]GlcNAc(b1-2)Man
# Method in brief: as §1
# [15] = target: Neu5Ac(a2-6)Gal(b1-4)GlcNAc(b1-2)Man(a1-3)[GlcNAc(b1-2)Man(a1-6)]Man(b1-4)GlcNAc(b1-4)GlcNAc
# Method in brief: as §1
# [16] = target: Neu5Ac(a2-6)Gal(b1-4)GlcNAc(b1-2)Man(a1-6)Man(b1-4)GlcNAc(b1-4)GlcNAc
# Method in brief: as §1
# [17] = target: Neu5Ac(a2-6)Gal(b1-4)GlcNAc(b1-3)Gal(b1-4)GlcNAc(b1-2)Man(a1-3)[Neu5Ac(a2-6)Gal(b1-4)GlcNAc(b1-3)Gal(b1-4)GlcNAc(b1-2)Man(a1-6)]GalNAc
# Method in brief: as §1
# [18] = target: Neu5Ac(a2-6)Gal(b1-4)GlcNAc(b1-3)Gal(b1-4)GlcNAc(b1-3)[Neu5Ac(a2-6)Gal(b1-4)GlcNAc(b1-3)Gal(b1-4)GlcNAc(b1-6)]GalNAc
# Method in brief: as §1
# [19] = target: Neu5Ac(a2-6)Gal(b1-4)GlcNAc(b1-3)Gal(b1-4)[Fuc(a1-3)]GlcNAc(b1-3)Gal(b1-4)[Fuc(a1-3)]GlcNAc
# Method in brief: as §1
# [20] = target: Neu5Ac(a2-6)GalNAc
# Method in brief: as §1
# [21] = target: Neu5Ac(a2-6)GalNAc(b1-4)GlcNAc6S
# Method in brief: as §1
# [22] = target: Neu5Ac(a2-8)Neu5Ac(a2-3)Gal(b1-4)Glc
# Method in brief: as §1
# [23] = target: Neu5Ac(a2-8)Neu5Ac(a2-8)Neu5Ac(a2-8)Neu5Ac(a2-3)[GalNAc(b1-4)]Gal(b1-4)Glc
# Method in brief: as §1
# [24] = target: Neu5Ac(b2-6)GalNAc
# Method in brief: as §1
# [25] = target: Neu5Ac9Ac(a2-3)Gal(b1-3)GlcNAc
# Method in brief: as §1
# [26] = target: Neu5Gc(a2-6)Gal(b1-4)GlcNAc
# Method in brief: as §1
# [27] = target: Neu5Gc(a2-6)GalNAc
# Method in brief: as §1
# [28] = target: Neu5Gc(a2-8)Neu5Gc(a2-3)Gal(b1-4)GlcNAc
# Method in brief: as §1
binder,measurement,setting,value
Aap lectin (Staphylococcus epidermidis) (protein) VNLNYSSPFMSLLSMPADSSSNNTKNTIDIPPTTVKGRDNYDFYGRVDIESNPTDLNATNLTRYNYGQPPGTTTAGAVQFKNQVSFDKDFDFNIRVANNRQSNTTGADGWGFMFSKKDGDDFLKNGGILREKGTPSAAGFRIDTGYYNNDPLDKIQKQAGQGYRGYGTFVKNDSQGNTSKVGSGTPSTDFLNYADNTTNDLDGKFHGQKLNNVNLKYNASNQTFTATYAGKTWTATLSELGLSPTDSYNFLVTSS,glycan array binding signal (z-score),[1],3.29
same,glycan array binding signal (z-score),[2],-0.698
same,glycan array binding signal (z-score),[3],0.941
same,glycan array binding signal (z-score),[4],-0.278
same,glycan array binding signal (z-score),[5],0.543
same,glycan array binding signal (z-score),[6],3.83
same,glycan array binding signal (z-score),[7],-0.968
same,glycan array binding signal (z-score),[8],-0.858
same,glycan array binding signal (z-score),[9],-0.887
same,glycan array binding signal (z-score),[10],-0.885
same,glycan array binding signal (z-score),[11],-0.335
same,glycan array binding signal (z-score),[12],-0.87
same,glycan array binding signal (z-score),[13],-0.88
same,glycan array binding signal (z-score),[14],-0.708
same,glycan array binding signal (z-score),[15],-0.88
same,glycan array binding signal (z-score),[16],-0.806
same,glycan array binding signal (z-score),[17],-0.905
same,glycan array binding signal (z-score),[18],2.93
same,glycan array binding signal (z-score),[19],-0.333
same,glycan array binding signal (z-score),[20],-0.816
same,glycan array binding signal (z-score),[21],-1.16
same,glycan array binding signal (z-score),[22],-0.83
same,glycan array binding signal (z-score),[23],-0.444
same,glycan array binding signal (z-score),[24],-0.527
same,glycan array binding signal (z-score),[25],0.704
same,glycan array binding signal (z-score),[26],-0.275
same,glycan array binding signal (z-score),[27],-0.523
same,glycan array binding signal (z-score),[28],1.51
